# Data as given in PubChem BioAssay (NCATS).
# Results filed as inconclusive are left out. Active and inactive are the calls of the source. Unless noted, the call rests on the fitted dose curve; in most records, active means well fitted curve in the direction sought with a large enough effect; inconclusive means small, poorly fitted or top-dose-only effect, or another doubt; inactive means no such curve, though single readings can be large; an effect the other way counts as inactive or inconclusive.
# Columns and labels:
# [1] = P-glycoprotein substrates identified in KB-8-5-11 adenocarcinoma cell line, qHTS therapeutic library screen (AID 1346987); further: series mostly up to about 44 µM; on the % scale 0 is the no-effect control and ±100 the full control effect; nearly all actives have a fitted effect of over 65% in size
# How it was run: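 Compounds are pinned in dose-response onto KB-8-5-11 cells (500 cells/well, colchicine-free medium) and left 72 h at 37 degree C. CellTiter-Glo luminescence then yields AC50 values.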
# [2] = Primary qHTS for inhibitors of nuclear receptor binding SET domain protein 2 (NSD2) in an isogenic RCH-ACV NSD2 p.E1099K mutant (9B) (AID 1645876); further: potency means the concentration at half of the fitted maximal effect; nearly all actives have a fitted effect of over 70% in size
# [3] = Primary qHTS for inhibitors of nuclear receptor binding SET domain protein 2 (NSD2) in an RCH-ACV wild type WT cells (2C) (AID 1645877); further: potency means the concentration at half of the fitted maximal effect; nearly all actives have a fitted effect of over 70% in size
# [4] = molecular target: Glutathione peroxidase 1 (Homo sapiens) (UniProt P07203); experiment: Primary qHTS Assay for Inhibitors of Recombinant Selenoprotein Glutathione Peroxidase 1 (GPX1) (AID 1845191); further: nearly all actives have a fitted effect of over 65% in size
# Sequence of Glutathione peroxidase 1 (Homo sapiens) (P07203 whole entry, looked up): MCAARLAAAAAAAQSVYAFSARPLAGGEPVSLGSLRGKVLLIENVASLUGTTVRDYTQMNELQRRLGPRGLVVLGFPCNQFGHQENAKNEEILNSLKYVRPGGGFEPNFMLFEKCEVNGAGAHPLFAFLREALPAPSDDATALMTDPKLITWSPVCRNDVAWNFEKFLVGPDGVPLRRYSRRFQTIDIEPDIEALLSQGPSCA
# How it was run: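 NADPH consumption tracked by fluorescence at 340/450 nm between t=0 and t=15 min, room temperature. Final mix: 10 nM GPX1, 100 nM glutathione reductase, 1 mM GSH, 0.5 mM NADPH, 0.5 mM cumene hydroperoxide, 0.01% BSA; 30 min compound–enzyme preincubation.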
# [5] = qHTS drug screen for cell cycle checkpoint inhibitors in PARPi-resistant BRCA-mutant ovarian cancer cell lines. (AID 1963452; calls by dose curve); conditions: PEO1/OlaR viability, CellTiter-Glo luminescence, 96 h, stronger effect = lower value
# How it was run: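 PEO1, PEO4 and PEO1/OlaR ovarian cancer cells, 600 per well, exposed 96 h at 37C to a dilution series. Viability read by CellTiter-Glo luminescence, normalized to DMSO and empty wells; activity summarized as Z-AUC.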
smiles,measurement,setting,value
Cc1ccc(NC(=O)Nc2nnc(Sc3ncnc4cc(OCCCN5CCOCC5)ccc34)s2)cc1,Potency,[1],inactive
same,Potency,[2],3.66 µM (active)
same,Potency,[3],5.17 µM (active)
same,Potency,[4],inactive
same,Z-AUC,[5],-0.628 (inactive)
same,Z-AUC,[5]; measured here: PEO1 parental Z-AUC,0.369
same,Z-AUC,[5]; measured here: PEO4 Z-AUC,0.158
